In the library only some 4% were active in any assay of this set; here they are far more common.
HSV replic up: HSV replication enhancement; maximum fold increase; 220,000 compounds, 0.005% hits; HSV replication augmentation in cells, fold increase; in the data active means maximum fold increase above about 1.5; inconclusive means no clear call, values can overlap the other calls; tested in PC3 cells
Measles CPE: protection of cells from measles virus | Measles virus-infected cells, CPE protection, absorbance | protection (pct of control), % at 4 µM | 140,000 compounds, 1.5% hits | AID 841; in the data active means protection mostly above about 24%, no sharp cut-off; inactive means mostly below about 26%
Arbovirus anti: antivirals against arbovirus infection | inhibition, % at 10 µM | 200,000 compounds, 0.37% hits | AID 1251 | arbovirus infection cell-based antiviral screen; in the data active means inhibition above about 30%
KCC2 mod: modulates chloride dependent transport by human KCC2 | KCC2 cells, thallium flux FluoZin-2 fluorescence | AID 1456 | Q9H2X9 | 190,000 compounds, 2.2% hits | B-score of Tl+ flux slope (higher = more flux/activation; lower = inhibition) at 10 µM;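 active means thallium flux slope and its plate-corrected score both differing from the plate sample mean at a set confidence after two filtering rounds, in either direction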;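 further: slope of fluorescence scaled to starting intensity during 10 to 20 s after thallium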
Target sequence (Q9H2X9 whole entry, looked up): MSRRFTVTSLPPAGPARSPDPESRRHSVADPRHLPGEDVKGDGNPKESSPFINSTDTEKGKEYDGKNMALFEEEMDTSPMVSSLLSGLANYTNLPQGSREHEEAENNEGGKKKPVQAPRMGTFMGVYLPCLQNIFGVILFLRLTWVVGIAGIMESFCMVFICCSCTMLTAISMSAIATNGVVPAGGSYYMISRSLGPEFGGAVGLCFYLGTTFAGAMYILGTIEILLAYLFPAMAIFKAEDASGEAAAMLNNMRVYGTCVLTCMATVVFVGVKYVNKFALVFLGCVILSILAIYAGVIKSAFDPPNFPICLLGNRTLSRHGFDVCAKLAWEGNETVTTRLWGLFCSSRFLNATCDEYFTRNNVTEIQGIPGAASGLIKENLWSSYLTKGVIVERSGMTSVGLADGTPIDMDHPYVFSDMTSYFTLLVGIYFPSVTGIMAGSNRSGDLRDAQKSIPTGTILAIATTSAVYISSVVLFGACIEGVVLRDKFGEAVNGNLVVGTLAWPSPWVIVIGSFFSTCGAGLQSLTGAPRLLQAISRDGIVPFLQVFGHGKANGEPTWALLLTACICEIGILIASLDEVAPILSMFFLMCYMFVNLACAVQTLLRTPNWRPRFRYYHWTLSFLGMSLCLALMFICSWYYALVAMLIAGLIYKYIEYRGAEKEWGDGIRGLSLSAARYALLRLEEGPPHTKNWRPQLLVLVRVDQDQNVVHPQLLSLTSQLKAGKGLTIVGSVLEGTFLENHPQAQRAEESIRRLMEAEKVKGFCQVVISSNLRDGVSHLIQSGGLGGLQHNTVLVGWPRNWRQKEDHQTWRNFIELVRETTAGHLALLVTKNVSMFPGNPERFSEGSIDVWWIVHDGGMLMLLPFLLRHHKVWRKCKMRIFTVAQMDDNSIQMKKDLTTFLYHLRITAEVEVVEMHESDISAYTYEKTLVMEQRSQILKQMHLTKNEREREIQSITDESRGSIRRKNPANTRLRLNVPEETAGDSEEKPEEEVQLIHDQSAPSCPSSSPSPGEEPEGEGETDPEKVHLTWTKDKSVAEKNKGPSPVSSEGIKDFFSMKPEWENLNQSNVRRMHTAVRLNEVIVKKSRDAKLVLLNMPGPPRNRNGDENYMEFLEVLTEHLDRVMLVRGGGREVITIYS
ROMK primary: modulates human ROMK potassium channel activity; B-score at 10 µM; AID 1918; 130,000 compounds, 2% hits; Tet-inducible ROMK, thallium flux fluorescence; actives lie on both sides;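 active means signal ratio slope over the read window, or its plate-corrected B-score, at least 3 SD from the plate mean, either direction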;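 further: B-score of the F/F0 ratio slope over 7 to 12 s after thallium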
KCC2 secondary: KCC2 (human) modulation, secondary assay; HEK293-KCC2, thallium flux, FluoZin2 fluorescence; stronger effect = higher value; normalised thallium flux (F/F0 slope) at 10 µM; shares compounds with KCC2 mod; 3,700 compounds, 15% hits;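 active means thallium flux slope above the same plate's solvent-only control mean plus 3 SD; inconclusive means the two replicate wells disagree; inactive means no significant difference from solvent-only control wells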
KCC2 bumet counter: thallium flux persisting under bumetanide in KCC2 cells, counter-screen secondary assay. shares compounds with KCC2 mod. HEK293-KCC2 + bumetanide/ouabain, thallium flux FluoZin2; stronger effect = higher value. normalized thallium flux at 10 µM. 3,700 compounds, 49% hits. AID 1714;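 active means thallium entry rate above the same plate's blocked-transporter control wells by more than 3 SD; inconclusive means the two repeat wells disagree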;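 further: raw slope of fluorescence over initial fluorescence between 10 and 20 s after thallium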
KCC2 secondary2: confirmation of human KCC2 transport modulators; shares compounds with KCC2 mod; HEK293-KCC2, thallium flux FluoZin2 fluorescence; actives lie on both sides; F/F0 rise rate, 10–20 s post-thallium; normalized thallium flux at 10 µM; 3,700 compounds, 23% hits; AID 1715;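 active means thallium flux slope more than 3 SD above or below the plate's solvent-only control mean, mostly below; inconclusive means the two repeat wells disagreed; inactive means no significant shift from solvent-only controls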
HEK counter1: counter-screen for KCC2 modulators: effect in parental HEK293 cells; shares compounds with KCC2 mod; thallium flux FluoZin2, ouabain; baseline-ratio fluorescence slope, 10–20 s after thallium; thallium flux rate (normalised fluorescence) at 10 µM; 3,700 compounds, 46% hits;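 active means thallium flux rate significantly above the same plate's solvent-only control wells, beyond their mean plus 3 SD; inconclusive means the two replicate wells gave conflicting results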
KCC2 ouabain: KCC2 (human) modulation, ouabain retest; HEK293-KCC2, thallium flux FluoZin2 fluorescence; bidirectional: low = inhibitor, high = activator; shares compounds with KCC2 mod; 3,700 compounds, 48% hits; raw Tl+ flux slope (below DMSO = inhibition, above = activation) at 10 µM;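 active means thallium flux slope beyond 3 SD from same-plate DMSO control mean in most replicates, usually higher, sometimes lower; inconclusive means repeat tests gave conflicting results; inactive means no significant difference from controls in most replicates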;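 further: slope of initial-normalized fluorescence between seconds 10 and 20 after thallium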
HEK293 Tl flux2: parental HEK flux effect, counter-screen 2 | shares compounds with KCC2 mod | HEK293 parental, thallium flux FluoZin-2 fluorescence slope | thallium flux slope at 10 µM | 3,700 compounds, 33% hits;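 active means thallium flux slope above the same plate's solvent-control mean plus 3 SD in both duplicate wells; inconclusive means duplicate wells that disagreed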;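 further: run without ouabain in cells lacking the KCC2 cotransporter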
Each line names hits and unclear results; the compound was inactive in the other large screens (follow-up assays come after a bar, where shown).

Fc1ccc(N2CCN(C(=S)NCC3CCCO3)CC2)cc1 (stereo unspecified)	KCC2 mod -2.6 (no result: Measles CPE) | KCC2 secondary inactive | KCC2 bumet counter inactive | KCC2 secondary2 inactive | HEK counter1 inactive | KCC2 ouabain inconclusive | HEK293 Tl flux2 inactive
Cc1c(NC(=O)CN2C(=O)c3ccccc3S2(=O)=O)c(=O)n(-c2ccccc2)n1C	KCC2 mod 3.43 | KCC2 secondary inactive | KCC2 bumet counter inactive | KCC2 secondary2 inactive | HEK counter1 inactive | KCC2 ouabain inactive | HEK293 Tl flux2 inconclusive
O=C(COC(=O)c1cncc(Br)c1)NC1CCCCC1	none (no result: Measles CPE)
Cc1c(NC(=O)Nc2ccc(Cl)cc2)c(=O)n(-c2ccccc2)n1C	none (no result: KCC2 mod, ROMK primary)
COc1ccc(OCC(=O)NC(=S)Nc2ccccc2F)cc1	KCC2 mod 51.7 (no result: ROMK primary) | KCC2 secondary 0.04 | KCC2 bumet counter 0.0878 | KCC2 secondary2 0.049 | HEK counter1 0.0279 | KCC2 ouabain 0.0508 | HEK293 Tl flux2 0.0326
O=C1NC(=S)N(C(=O)c2ccc(F)cc2)/C1=C/c1ccccc1	HSV replic up inconclusive, KCC2 mod 26 | KCC2 secondary 0.021 | KCC2 bumet counter 0.082 | KCC2 secondary2 inconclusive | HEK counter1 0.078 | KCC2 ouabain 0.056 | HEK293 Tl flux2 0.032
Cc1cccc2sc(NNC(=O)c3cc(=O)c4ccccc4o3)nc12	none (no result: HSV replic up, Measles CPE, ROMK primary)
CCN(CC)C(=O)C1CC(=O)N(c2ccc(OC)cc2)C1c1ccc(OC)cc1 (stereo unspecified)	KCC2 mod -4.1 (no result: ROMK primary) | KCC2 secondary inactive | KCC2 bumet counter 0.0057 | KCC2 secondary2 inactive | HEK counter1 inactive | KCC2 ouabain inactive | HEK293 Tl flux2 inactive
CN1CCN(NC(=O)c2cccc(C(F)(F)F)c2)CC1	none (no result: Measles CPE, Arbovirus anti, ROMK primary)
Cc1ccc2nc(N3CCN(Cc4ccc(F)cc4)C3=O)c(C)cc2c1	none (no result: KCC2 mod) | KCC2 secondary inactive | KCC2 bumet counter inactive | KCC2 secondary2 0.0236 | HEK counter1 inactive | KCC2 ouabain inactive | HEK293 Tl flux2 inactive
COc1ccc(Cn2c(=S)[nH]c3ccccc32)cc1	KCC2 mod 11 (no result: Measles CPE) | KCC2 secondary inactive | KCC2 bumet counter 0.0099 | KCC2 secondary2 inactive | HEK counter1 0.013 | KCC2 ouabain inconclusive | HEK293 Tl flux2 0.012
Cc1ccc(CN2C(=O)[C@H]3Cc4c([nH]c5ccccc45)C(C)(C)N3C2=O)cc1	none (no result: Measles CPE, Arbovirus anti, KCC2 mod, ROMK primary)
CCOC(=O)c1oc2cc(O)c(CC)cc2c(=O)c1-c1cscn1	none (no result: Measles CPE)
COc1cc(OC)cc(C2=NC3(CCC(C)CC3)NC2=S)c1 (stereo unspecified)	KCC2 mod 18 (no result: Measles CPE) | KCC2 secondary inactive | KCC2 bumet counter 0.019 | KCC2 secondary2 inactive | HEK counter1 0.025 | KCC2 ouabain inconclusive | HEK293 Tl flux2 inactive
Cc1ccc([N+](=O)[O-])c(C(=O)N/N=C/c2cccs2)c1	KCC2 mod 4.54 (no result: Measles CPE, Arbovirus anti) | KCC2 secondary inactive | KCC2 bumet counter 0.0135 | KCC2 secondary2 inactive | HEK counter1 0.0111 | KCC2 ouabain inactive | HEK293 Tl flux2 0.0138
Cc1cc(C)cc(NC(=S)N=Nc2c(O)n(C)c3ccc(S(=O)(=O)N4CCOCC4)cc23)c1	KCC2 mod 6.7 (no result: ROMK primary) | KCC2 secondary inactive | KCC2 bumet counter 0.018 | KCC2 secondary2 inconclusive | HEK counter1 0.025 | KCC2 ouabain 0.027 | HEK293 Tl flux2 0.017
NS(=O)(=O)c1ccc(NC(=O)COC(=O)COc2ccc(Cl)cc2)cc1	none (no result: Measles CPE)
CC(=O)CSc1nnc(C(F)(F)F)n1C	none (no result: Measles CPE, Arbovirus anti)
CC1=CC2=NC(=O)/C(=C\c3cccn3CCOc3cc(C)ccc3C)C(=N)N2O1	none
O=C(Nc1nc(=S)ss1)c1ccc(Cl)cc1Cl	KCC2 mod 5 (no result: ROMK primary)
CC1CCC/C(=N\NC(=S)Nc2ccccc2)C1 (stereo unspecified)	KCC2 mod 15 | KCC2 secondary 0.014 | KCC2 bumet counter 0.049 | KCC2 secondary2 inactive | HEK counter1 0.018 | KCC2 ouabain 0.035 | HEK293 Tl flux2 0.012
CCCOc1ccc(-c2nc(OCC)c3ccccc3n2)cc1	none (no result: KCC2 mod)
CCOC(=O)c1cccc(NC(=O)Nc2ccc3c(c2)C(=O)OC3)c1	none (no result: Measles CPE, Arbovirus anti)
S=c1nc(-c2ccccc2)c(-c2ccccc2)n[nH]1	KCC2 mod 6 (no result: Measles CPE, Arbovirus anti, ROMK primary) | KCC2 secondary inactive | KCC2 bumet counter 0.014 | KCC2 secondary2 inactive | HEK counter1 0.016 | KCC2 ouabain inconclusive | HEK293 Tl flux2 0.02
CCCCCn1c(=S)[nH]c2ncccc2c1=O	KCC2 mod 57 (no result: HSV replic up, ROMK primary) | KCC2 secondary 0.038 | KCC2 bumet counter 0.12 | KCC2 secondary2 0.046 | HEK counter1 inconclusive | KCC2 ouabain 0.094 | HEK293 Tl flux2 0.036
Cc1ccnc2nc(C(=O)OCC(=O)Nc3ccccc3C(C)(C)C)nn12	none (no result: Measles CPE, ROMK primary)
CCOC(=O)N1CCN(C(=O)c2cccc(-n3c(=S)[nH]c4cc(Cl)ccc4c3=O)c2)CC1	none (no result: KCC2 mod) | KCC2 secondary inactive | KCC2 bumet counter 0.012 | KCC2 secondary2 inconclusive | HEK counter1 0.017 | KCC2 ouabain 0.025 | HEK293 Tl flux2 0.02
CS(=O)(=O)N(CC(O)CON=C1c2ccccc2-c2ccccc21)c1ccc(F)cc1 (stereo unspecified)	none (no result: KCC2 mod) | KCC2 secondary inactive | KCC2 bumet counter inactive | KCC2 secondary2 inactive | HEK counter1 inconclusive | KCC2 ouabain inactive | HEK293 Tl flux2 inactive
Fc1ccc(-c2csc(=S)[nH]2)cc1	KCC2 mod 83 (no result: Measles CPE) | KCC2 secondary 0.039 | KCC2 bumet counter 0.11 | KCC2 secondary2 0.047 | HEK counter1 0.075 | KCC2 ouabain 0.087 | HEK293 Tl flux2 0.025
Cc1cc(C(F)(F)F)n(-c2nc(C(=O)NN)cs2)n1	none (no result: Measles CPE)
COc1cccc(-n2nc(C(=O)N3CC(C)CC(C)C3)c3ccccc3c2=O)c1 (stereo unspecified)	KCC2 mod 4.4 | KCC2 secondary inactive | KCC2 bumet counter inactive | KCC2 secondary2 inactive | HEK counter1 inactive | KCC2 ouabain inactive | HEK293 Tl flux2 inactive
COc1cccc(CN2CCN(Cc3cc(OC)c(OC)cc3[N+](=O)[O-])CC2)c1	none
Cc1ccc(Cn2ccc(=O)c(OCc3c(Cl)cccc3Cl)c2C)cc1	none
COC(=O)C(NC(C)=O)(Nc1sc2c(c1C(N)=O)CCCC2)C(F)(F)F (stereo unspecified)	none (no result: KCC2 mod) | KCC2 secondary inactive | KCC2 bumet counter inactive | KCC2 secondary2 inactive | HEK counter1 inactive | KCC2 ouabain inactive | HEK293 Tl flux2 inactive
